Assay results from PubChem BioAssay.
Unmarked numbers belong to inactive results. For some assays here: Entries with a potency or affinity are not part of this list. Calls of active or inactive are those of the source. Unless noted, the rule behind the calls is not given here.

Tests used:
[1] = antimalarial activity against Dd2 strain (AID 2302;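 active = growth inhibition above 50% at the single 2 µM test dose, taken to imply half-maximal potency below 2 µM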;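 note: 0% = DMSO untreated growth and 100% = chloroquine plus artemisinin killed control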); details: P. falciparum Dd2 in RBCs, LDH growth readout, 72 h; at 2 µM; active compounds read high
[2] = HepG2 cytotoxicity, primary screen, cytotoxicity control for P. falciparum antimalarial project, cell-based, ATP luminescence (AID 2303;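 active = inhibition above 50%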;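 note: 0% = DMSO wells and 100% = digitonin-killed cells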); details: HepG2 viability, 24-48 h, at 10 µM, active compounds read high
[3] = biological target: L-lactate dehydrogenase (Plasmodium falciparum (isolate CDC / Honduras)) (UniProt Q27743); experiment: PfLDH activity inhibition – cell lysate, 3D7 strain, counter-screen for P. falciparum growth inhibition project (AID 2304);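 note: 0% = vehicle and 100% = reference inhibitor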; details: P. falciparum 3D7 crude extract, LDH APAD/NBT absorbance; at 2 µM; active compounds read high
L-lactate dehydrogenase (Plasmodium falciparum (isolate CDC / Honduras)), sequence (Q27743 whole entry, looked up): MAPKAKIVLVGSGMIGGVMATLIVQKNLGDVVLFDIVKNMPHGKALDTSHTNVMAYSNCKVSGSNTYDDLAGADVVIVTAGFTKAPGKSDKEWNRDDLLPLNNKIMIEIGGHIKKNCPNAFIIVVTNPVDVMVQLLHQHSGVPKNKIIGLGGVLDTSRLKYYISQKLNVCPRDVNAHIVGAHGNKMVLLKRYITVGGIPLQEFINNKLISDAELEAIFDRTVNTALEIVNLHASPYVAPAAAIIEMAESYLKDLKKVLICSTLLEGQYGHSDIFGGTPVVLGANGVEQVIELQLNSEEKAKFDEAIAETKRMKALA

[4] = inhibition of 3D7 malaria parasite growth – strain 3D7 (AID 2306);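 note: 0% = DMSO wells and 100% = chloroquine plus artemisinin control wells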; details: P. falciparum 3D7 erythrocytic growth, LDH absorbance, 72 h; at 2 µM; active compounds read high
[5] = biological target: Calcium-dependent protein kinase 1 (Plasmodium falciparum (isolate 3D7)) (UniProt P62344); experiment: PfCDPK1 kinase inhibitors, biochemical, TCAMS library (AID 1159585; cut-off not given, nearly all actives have IC50 up to about 0.98 µM;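 note: inhibitors leave more ATP so luminescence rises with inhibition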); details: recombinant PfCDPK1, Kinase-Glo ATP depletion luminescence
Calcium-dependent protein kinase 1 (Plasmodium falciparum (isolate 3D7)), sequence (P62344 whole entry, looked up): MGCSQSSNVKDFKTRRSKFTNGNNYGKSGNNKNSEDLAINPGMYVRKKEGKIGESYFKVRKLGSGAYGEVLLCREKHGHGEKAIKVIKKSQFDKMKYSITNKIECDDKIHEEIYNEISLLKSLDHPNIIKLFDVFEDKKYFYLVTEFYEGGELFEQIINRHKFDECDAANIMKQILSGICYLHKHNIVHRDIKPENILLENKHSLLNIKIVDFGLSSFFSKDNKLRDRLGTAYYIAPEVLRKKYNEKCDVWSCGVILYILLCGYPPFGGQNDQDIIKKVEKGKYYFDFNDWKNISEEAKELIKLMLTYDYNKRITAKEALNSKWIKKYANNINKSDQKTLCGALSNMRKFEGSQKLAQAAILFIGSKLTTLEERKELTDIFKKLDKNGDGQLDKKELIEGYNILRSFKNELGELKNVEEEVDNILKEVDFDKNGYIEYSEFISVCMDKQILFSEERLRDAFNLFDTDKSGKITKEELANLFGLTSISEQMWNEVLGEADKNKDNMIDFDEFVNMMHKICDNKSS

[6] = biological target: Plasmodium falciparum protein kinase 6 (PK6, PF3D7_1337100) (UniProt Q8IDW1); experiment: PfPK6 kinase inhibitors, biochemical, TCAMS library (AID 1159586); details: recombinant PfPK6, Kinase-Glo ATP depletion luminescence
Plasmodium falciparum protein kinase 6 (PK6, PF3D7_1337100), sequence (Q8IDW1 1-305): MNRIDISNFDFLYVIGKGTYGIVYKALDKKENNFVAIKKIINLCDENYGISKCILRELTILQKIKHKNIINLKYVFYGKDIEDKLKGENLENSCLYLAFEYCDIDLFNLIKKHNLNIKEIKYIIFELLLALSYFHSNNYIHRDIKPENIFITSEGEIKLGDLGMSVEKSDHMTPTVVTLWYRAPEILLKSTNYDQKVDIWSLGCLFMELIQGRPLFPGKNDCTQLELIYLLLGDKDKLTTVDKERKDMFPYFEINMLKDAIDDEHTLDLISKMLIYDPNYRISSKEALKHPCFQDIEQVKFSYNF

[7] = biological target: Protein kinase 7 (PK7), Plasmodium falciparum 3D7 (PF3D7_0213400) (UniProt Q7YTF7); experiment: inhibition of Plasmodium PK7 catalytic activity – biochemical, TCAMS antimalarial set, Kinase-Glo luminescence (AID 1159587); details: recombinant PfPK7, Kinase-Glo ATP depletion luminescence
Protein kinase 7 (PK7), Plasmodium falciparum 3D7 (PF3D7_0213400), sequence (Q7YTF7 1-343): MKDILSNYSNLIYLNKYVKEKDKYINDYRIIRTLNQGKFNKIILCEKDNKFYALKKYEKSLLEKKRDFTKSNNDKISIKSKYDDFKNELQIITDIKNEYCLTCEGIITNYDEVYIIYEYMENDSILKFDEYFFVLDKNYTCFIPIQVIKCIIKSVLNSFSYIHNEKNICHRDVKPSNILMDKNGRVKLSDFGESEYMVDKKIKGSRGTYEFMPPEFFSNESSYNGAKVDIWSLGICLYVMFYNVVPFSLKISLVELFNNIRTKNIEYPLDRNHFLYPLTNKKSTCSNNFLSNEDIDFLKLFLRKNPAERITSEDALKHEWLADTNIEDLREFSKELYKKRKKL

[8] = biological target: Calcium-dependent protein kinase 4 (Plasmodium falciparum (isolate 3D7)) (UniProt Q8IBS5); experiment: PfCDPK4 kinase inhibitors, biochemical, TCAMS library (AID 1159588; cut-off not given, nearly all actives have IC50 up to about 0.91 µM); details: recombinant PfCDPK4, Kinase-Glo ATP depletion luminescence
Calcium-dependent protein kinase 4 (Plasmodium falciparum (isolate 3D7)), sequence (Q8IBS5 whole entry, looked up): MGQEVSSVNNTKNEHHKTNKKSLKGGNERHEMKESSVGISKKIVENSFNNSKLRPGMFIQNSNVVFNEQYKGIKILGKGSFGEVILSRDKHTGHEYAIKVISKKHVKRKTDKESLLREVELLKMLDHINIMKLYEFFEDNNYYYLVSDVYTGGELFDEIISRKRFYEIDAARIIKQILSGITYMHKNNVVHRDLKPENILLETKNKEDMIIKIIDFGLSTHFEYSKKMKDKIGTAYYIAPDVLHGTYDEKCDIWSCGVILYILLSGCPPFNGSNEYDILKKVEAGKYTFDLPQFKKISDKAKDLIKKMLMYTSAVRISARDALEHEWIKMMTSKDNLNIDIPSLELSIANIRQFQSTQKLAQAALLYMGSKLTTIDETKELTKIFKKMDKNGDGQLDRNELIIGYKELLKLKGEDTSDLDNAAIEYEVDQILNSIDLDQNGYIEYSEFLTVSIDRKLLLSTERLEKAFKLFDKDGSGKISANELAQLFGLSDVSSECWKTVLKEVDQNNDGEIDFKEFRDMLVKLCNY

| Structure (SMILES) | growth inhibition [1] | inhibition [2] | inhibition [3] [%] | growth inhibition [4] | outcome [5] | outcome [6] | outcome [7] | outcome [8] |
| --- | --- | --- | --- | --- | --- | --- | --- | --- |
| CC1CN(Cc2cccc(C#N)c2)CCN1c1ccc(NC(=O)c2cccs2)cc1 (stereo not given) | 93% (active) | 4% | 5 | 94% (active) | inactive | inactive | inactive | inactive |
| c1cncc(CCNCc2ccc(-c3cccc(-c4nc5ccccc5[nH]4)c3)cc2)c1 | 99% (active) | 39% | -2 | 102% (active) | inactive | inactive | inactive | inactive |
| O=C(Cc1cnc[nH]1)Nc1cccc(-c2cccc(-c3nc4ccc(C(F)(F)F)cc4[nH]3)c2)c1 | 101% (active) | 35% | -3 | 102% (active) | inactive | inactive | inactive | inactive |
| COc1ccc(CN2CCCC(C(=O)c3ccc(C(F)(F)F)cc3)C2)c(O)c1 (stereo not given) | 88% (active) | -2% | -3 | 98% (active) | inactive | inactive | inactive | inactive |
| Cc1nc(-c2ccc(-c3ccc(C(=O)Nc4ccc(-n5ccnc5)c(N5CCN(C)CC5)c4)cc3)c(C)c2)no1 | 100% (active) | 34% | 2 | 100% (active) | inactive | inactive | inactive | inactive |
| CCNc1cc(C(=O)N[C@@H](Cc2ccccc2)[C@H](O)CNC(C)(C)Cc2cccc(Cl)c2)cc(N2CCCCS2(=O)=O)c1 | 74% (active) | 17% | 3 | 97% (active) | inactive | inactive | inactive | inactive |
| Cc1ccc(CON2C(N)=NC(N)=NC23CCCCC3)c2ccccc12 | 56% (active) | 57% (active) | -8 | 98% (active) | inactive | inactive | inactive | inactive |
| O=C(/C=C/c1ccc(Cl)c(Cl)c1)NCCCCCCN1CCCN(C(=O)Nc2ccc(F)c(F)c2)CC1 | 2% | 72% (active) | 4 | 89% (active) | inactive | inactive | inactive | inactive |
| Nc1c(-c2ccc(C(=O)NCCNCc3ccccc3)cc2)cnn1-c1ccc(C(F)(F)F)cc1 | 2% | 23% | 1 | 85% (active) | inactive | inactive | inactive | inactive |
| COc1ccc(NC(=O)c2ccc(OCCCCCCCOc3ccc(C(=O)Nc4ccc(OC)c(N5CCN(C)CC5)c4)cc3)cc2)cc1N1CCN(C)CC1 | 91% (active) | 98% (active) | -5 | 96% (active) | inactive | inactive | inactive | inactive |
| Clc1ccccc1/C=C/c1cncnc1Nc1ccc2nc(Cc3ccccc3)[nH]c2c1 | 26% | 4% | -1 | 96% (active) | inactive | inactive | inactive | inactive |
| CN1CCN(CCCN(Cc2csc(-c3ccc(CNCc4ccccc4)cc3)n2)S(=O)(=O)c2ccc(F)cc2)CC1 | 80% (active) | 21% | 3 | 101% (active) | inactive | inactive | inactive | inactive |
| CNC(=O)Cc1ccc(C(=O)Nc2cccc(-c3cccc(-c4nc5ccc(C(F)(F)F)cc5[nH]4)c3)c2)cc1 | 37% | 40% | 5 | 95% (active) | inactive | inactive | inactive | inactive |
| CC(=O)Nc1ccc(CN2CCN(C(c3ccc(F)cc3)c3ccc(F)cc3)CC2)cc1 | 79% (active) | 4% | 0 | 93% (active) | inactive | inactive | inactive | inactive |
| O=C(Nc1ccc(C(=O)Nc2cccc(C3=NCCN3)c2)cc1)Nc1ccc(C2=NCCN2)cc1 | 98% (active) | -16% | -4 | 96% (active) | inactive | inactive | inactive | inactive |
| CS(=O)(=O)c1ccc(CCNCc2ccc(-c3cccc(-c4nc5ccccc5[nH]4)c3)cc2)cc1 | 99% (active) | 40% | -4 | 100% (active) | inactive | inactive | inactive | inactive |
| Cc1[nH]c(C)c(-c2ccc(-c3ccc(Cl)cc3)nc2)c(=O)c1Cl | 96% (active) | 8% | 3 | 95% (active) | inactive | inactive | inactive | inactive |
| CC(C)CCNC(=O)C1Cc2c([nH]c3cc(Br)ccc23)C2(CCN(Cc3ccccc3)CC2)N1 (stereo not given) | 45% | 10% | -5 | 96% (active) | inactive | inactive | inactive | inactive |
| CCCc1ccc(S(=O)(=O)NC2CCN(C(=O)Nc3ccc(I)cc3)CC2)cc1 | -8% | 8% | -3 | 97% (active) | inactive | inactive | inactive | inactive |
| CCCCCCNc1cc(C)nc(/N=C(\N)Nc2cccc(C(F)(F)F)c2)n1 | 100% (active) | 44% | -2 | 100% (active) | inactive | inactive | inactive | inactive |

| Structure (SMILES) | growth inhibition [1] | inhibition [2] | inhibition [3] [%] | growth inhibition [4] | outcome [5] | outcome [6] | outcome [7] | outcome [8] |
| --- | --- | --- | --- | --- | --- | --- | --- | --- |
| Nc1cccc(CNCc2cccc(-c3cccc(-c4nc5ccc(F)cc5[nH]4)c3)c2)c1 | 82% (active) | 5% | -4 | 102% (active) | inactive | inactive | inactive | inactive |
| Cc1cccc2[nH]c(-c3ccc(-c4cccc(CNCCN(C)C)c4)cc3)nc12 | 98% (active) | 6% | 0 | 102% (active) | inactive | inactive | inactive | inactive |
| CC(C)(C)c1ccc(CNC(=O)c2cc(CNC3CCNC3)ccc2O)cc1 (stereo not given) | 1% | 0% | -6 | 94% (active) | inactive | inactive | inactive | inactive |
| Cc1cc(N[C@@H](Cc2ccccc2)C(=O)Nc2ccccc2)nc(NCCN2CCCC2)n1 | -5% | 8% | 0 | 94% (active) | inactive | inactive | inactive | inactive |
| CN(C)CCc1coc2ccc(C(=O)Nc3ccc(-c4ccc(O)cc4)cc3)cc12 | 40% | 28% | -3 | 101% (active) | inactive | inactive | inactive | inactive |
| Fc1cccc(COc2ccc(Nc3ncnc4ccc(C#C[C@H]5CCCN5)cc34)cc2Cl)c1 | 26% | 7% | -2 | 91% (active) | inactive | inactive | inactive | inactive |
| Oc1ccc2c(c1CNC1CCCCC1)CCCC2 | 94% (active) | 0% | -3 | 98% (active) | inactive | inactive | inactive | inactive |
| c1ccc(CNCc2cccc(-c3ccc(-c4nc5ccccc5[nH]4)cc3)c2)cc1 | 39% | 10% | -5 | 97% (active) | inactive | inactive | inactive | inactive |
| CCCNc1nc(Nc2ccccc2C)nc2ccccc12 | 64% (active) | 13% | 1 | 95% (active) | inactive | inactive | inactive | inactive |
| Cc1ccc(/C=C/C(=O)NCCCCCN2CCC(c3c[nH]c4ccccc34)CC2)cc1 | 7% | 36% | 0 | 86% (active) | inactive | inactive | inactive | inactive |
| COc1ccc2nc3cc(Cl)ccc3c(NCCc3ccccc3)c2c1 | 82% (active) | -1% | 8 | 94% (active) | inactive | inactive | inactive | inactive |
| CCOc1ccccc1CON1C(N)=NC(N)=NC1(C)C | 1% | 66% (active) | -2 | 90% (active) | inactive | inactive | inactive | inactive |
| CC(=O)c1cccc(Nc2nc3c(C#N)c(OCc4cc(Cl)cc(Cl)c4)ccc3[nH]2)c1 | 45% | 29% | 0 | 86% (active) | inactive | inactive | inactive | inactive |
| Nc1nc(N)c2c(n1)CCC(c1ccccc1)C2 (stereo not given) | -1% | 55% (active) | 1 | 93% (active) | inactive | inactive | inactive | inactive |
| CC(C)Sc1nc(-c2ccccc2)nc2c1COC(C)(C)C2 | 41% | 2% | -4 | 98% (active) | inactive | inactive | inactive | inactive |
| CCOC(=O)c1c[nH]c2c(ccc3ccccc32)c1=O | 96% (active) | -5% | 3 | 96% (active) | inactive | inactive | inactive | inactive |
| COc1ccc(CN2CCC(CNCc3cccc(-c4ccccc4)c3)CC2)cc1 | 92% (active) | 96% (active) | 2 | 100% (active) | inactive | inactive | inactive | inactive |
| N#Cc1ccc(CN2CCCN(Cc3cccc(NC(=O)c4ccc(-c5ccccc5)cc4)c3)CC2)cc1 | 12% | 33% | 0 | 88% (active) | inactive | inactive | inactive | inactive |
| CC(C)CNCc1ccc(-c2ccc(CNC3CCN(Cc4ccccc4)CC3)cc2)cc1 | 96% (active) | 16% | 4 | 100% (active) | inactive | inactive | inactive | inactive |
| COc1ccc(NC(=O)N2CCCN(CCCCCNC(=O)/C=C/c3ccc(Cl)cc3)CC2)cc1Cl | 1% | 15% | 1 | 97% (active) | inactive | inactive | inactive | inactive |
